Source: PubChem BioAssay (Broad Institute)
The entries come from a sample that favours hits as a whole.
PD-1 reverse act: activators reversing PD-1 mediated T-cell inhibition, primary screen, luminescence, primary human CD4 T cells, PD-L1 beads | activation, % (test concentration not listed) | CellTiter-Glo 96 h | AID 2316, 2010 | 29,000 tested, under 10 active; call rule not given here;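 also: 0% = median vehicle wells and 100% = positive control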
NOMO-1 viab: NOMO-1 AML cell viability reduction, primary screen, STK33 inhibitor project, CellTiter-Glo luminescence; 37,000 compounds, 7.5% hits; inhibition, % (no concentration beside the values); NOMO-1 AML viability, 72 h; in the data active = inhibition above about 80%; inconclusive = no clear call, values can overlap the other calls
STK33 kin inh: STK33 kinase inhibitors, primary screen, biochemical, luminescence, ADP-Glo, MBP substrate; inhibition, % at 12.5 µM; 27,000 compounds, 0.44% hits; Serine/threonine-protein kinase 33 (Homo sapiens), Q9BYT3; in the data active = inhibition above about 20%; inconclusive = no clear call, values can overlap the other calls
Target sequence (Q9BYT3 whole entry, looked up): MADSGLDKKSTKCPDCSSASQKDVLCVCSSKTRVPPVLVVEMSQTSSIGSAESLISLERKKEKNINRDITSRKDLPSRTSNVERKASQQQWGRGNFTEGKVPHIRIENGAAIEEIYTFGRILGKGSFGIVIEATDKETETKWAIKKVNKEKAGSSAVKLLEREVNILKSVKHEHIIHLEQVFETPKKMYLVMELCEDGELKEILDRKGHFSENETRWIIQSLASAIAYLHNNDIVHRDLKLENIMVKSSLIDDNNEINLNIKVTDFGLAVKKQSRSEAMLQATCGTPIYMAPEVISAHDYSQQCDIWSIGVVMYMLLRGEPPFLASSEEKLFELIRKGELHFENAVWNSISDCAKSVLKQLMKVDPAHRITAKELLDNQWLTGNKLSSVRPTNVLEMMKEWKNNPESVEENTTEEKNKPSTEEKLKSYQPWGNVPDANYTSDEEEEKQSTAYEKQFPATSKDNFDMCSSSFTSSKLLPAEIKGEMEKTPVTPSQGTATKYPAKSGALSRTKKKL
* marks the source's active call; other numbers are inactive results; u = inconclusive; x = no result shown.

SMILES	PD-1 reverse act	NOMO-1 viab	STK33 kin inh
COc1ccc(S(=O)(=O)Nc2ccc3c(c2)C(=O)N([C@H](C)CO)C[C@H](C)[C@@H](CN(C)Cc2ccc(C(F)(F)F)cc2)OCCCC[C@@H](C)O3)cc1	x	u	-2.2
CC(C)S(=O)(=O)c1csc(NC(=O)N2CCCCC2)c1Cl	0.5	-3.8	x
CNc1cc2ncnc(Nc3cccc(Br)c3)c2cc1N	6.2	96.6*	3.0
C[C@H]1CN([C@@H](C)CO)C(=O)c2cccc(NC(=O)CCCCCC(=O)Nc3ccccc3N)c2O[C@H]1CN(C)Cc1ccc(Cl)c(Cl)c1	-0.3	119.9*	x
Cc1ccc(S(=O)(=O)Nc2ccc3c(c2)CC(=O)N([C@H](C)CO)C[C@H](C)[C@H](CN(C)Cc2ccc(C(F)(F)F)cc2)O3)cc1	-0.2	104.3*	2.6
COc1ccc(C)cc1NC(=O)CN(c1ccc(I)cc1)S(C)(=O)=O	-6.1	25.6	-7.1
Cc1ccc(-n2c(SCC(=O)NCC3CCCO3)nc3sc(C)c(C)c3c2=O)cc1C (stereo unspecified)	-1.6	1.0	0.0
COc1cc([C@@H]2c3cc4c(cc3[C@H](O)[C@H]3COC(=O)[C@H]23)OCO4)cc(OC)c1OC	x	112.8*	0.5
CC(C)(C)c1ccccc1OCC(=O)Nc1cccc2ccccc12	-0.7	91.9*	x
Cc1cccc(-c2nnc(SCC(=O)Nc3ccc(Br)cc3F)o2)c1	x	3.2	-2.4
NC(=S)/N=C1\CCCCC1=C1CCCCC1	-2.2	17.2	x
COc1ccc(S(=O)(=O)Nc2cccnc2)cc1C(=O)O	-0.4	-7.7	-9.6
COc1ccc2c(c1OC)C(=O)OC2[C@H]1c2c(cc3c(c2OC)OCO3)CCN1C (stereo partly specified)	x	36.8	-1.8
C[C@H](CO)N1C[C@H](C)[C@H](CN(C)Cc2ccc(C(=O)Nc3ccccc3N)cc2)Oc2ccc(NC(=O)Cc3cn(C)c4ccccc34)cc2CC1=O	-5.1	127.0*	x
COc1cc(CC(CO)C(CO)Cc2cc(OC)c(O)c(-c3cc(CC(CO)C(CO)Cc4ccc(O)c(OC)c4)cc(OC)c3O)c2)ccc1O (stereo unspecified)	x	x	-10.2
N#Cc1cccc2cccc(Sc3ccccc3)c12	-1.7	41.1	2.1
COC(=O)C1=C(N)Oc2cc(C)n(Cc3ccccc3)c(=O)c2C1c1ccncc1 (stereo unspecified)	0.7	6.5	x
COc1cc2c(cc1NC(=O)CSc1nnnn1C)oc1ccccc12	-3.4	51.3	1.0
Cc1ccc(OCCSCc2nc3ccccc3[nH]2)cc1	-2.6	40.0	-0.4
C[C@@H]1CN([C@H](C)CO)C(=O)Cc2cc(NC(=O)NC3CCCCC3)ccc2O[C@H]1CN(C)Cc1ccncc1	2.2	5.8	1.9
C[C@H](CO)N1C[C@H](C)[C@H](CN(C)Cc2ccc(Cl)c(Cl)c2)Oc2c(NC(=O)C3CC3)cccc2C1=O	-1.0	4.4	x
CCc1nc(-n2nnc3cc(C)c(C)cc32)c2c3c(sc2n1)CCCC3	0.6	31.5	x
COc1ccc(NC(=O)CSc2nnc3c4c5c(sc4nc(-c4ccccc4)n23)CCC5)cc1	-4.9	u	1.0
COc1c(-c2ccccc2)oc2c(OC)c(O)cc(O)c2c1=O	0.5	5.6	3.6
Cc1cc(Oc2ccccc2)nc(SCCOc2ccccc2)n1	-0.4	12.1	-1.9
SMILES	PD-1 reverse act	NOMO-1 viab	STK33 kin inh
C[C@H]1CN([C@@H](C)CO)C(=O)c2cc(NC(=O)c3ccncc3)ccc2O[C@@H]1CN(C)Cc1ccc(C(=O)Nc2ccccc2N)cc1	-0.3	-2.6	x
C[C@@H]1CN([C@H](C)CO)C(=O)Cc2cc(NS(=O)(=O)c3ccc(Cl)cc3)ccc2O[C@@H]1CN(C)Cc1ccc(Oc2ccccc2)cc1	0.5	82.3*	1.5
COc1ccc(-c2cc(=O)[nH]c(SCC(=O)Nc3ccc(Br)cc3)n2)cc1	0.4	-16.4	12.1
C[C@@H]1CN([C@H](C)CO)C(=O)Cc2cc(NC(=O)Nc3ccc(C(F)(F)F)cc3)ccc2O[C@@H]1CN(C)C(=O)Nc1cccc2ccccc12	-3.6	31.2	-1.0
COc1c(S(=O)(=O)n2c(C)nc3ccccc32)ccc(Cl)c1Cl	-0.2	26.1	3.9
COc1ccc(S(=O)(=O)Nc2ccc3c(c2)C(=O)N([C@@H](C)CO)C[C@@H](C)[C@@H](CN(C)Cc2ccc(C(F)(F)F)cc2)O3)cc1	0.5	114.8*	x
COc1cccc(C(=O)NC(c2ccc(Cl)cc2)c2c(O)ccc3ccccc23)c1 (stereo unspecified)	-2.0	108.1*	-12.1
CC1(C)CC[C@]2(C(=O)O[C@@H]3O[C@H](CO[C@@H]4O[C@H](CO[C@@H]5O[C@H](CO)[C@@H](O)[C@H](O)[C@H]5O)[C@@H](O)[C@H](O)[C@H]4O)[C@@H](O)[C@H](O[C@@H]4O[C@H](CO)[C@@H](O)[C@H](O)[C@H]4O)[C@H]3O)CC[C@]3(C)C(=CCC4[C@@]5(C)CC[C@H](O)[C@@](C)(C(=O)O)C5CC[C@]43C)C2C1 (stereo partly specified)	-1.4	24.8	-2.7
COc1cc(NC(=O)COc2cc(C)c(Cl)c(C)c2)c(C(=O)O)cc1OC	0.6	-0.7	4.5
CCN1CCN(C(=O)CSc2nc(-c3ccc(OC)c(OC)c3)cc(C(F)(F)F)n2)CC1	-1.8	69.9	-1.4
C[C@@H]1CN([C@@H](C)CO)C(=O)c2cccc(NC(=O)Nc3cccc4ccccc34)c2O[C@H]1CN(C)C(=O)Nc1ccccc1	-1.8	24.6	x
O=C(CSc1nc2ccccc2c(=O)[nH]1)Nc1ccccc1C(=O)c1ccccc1	1.6	35.4	2.4
Cc1ccc(S(=O)(=O)Nc2ccc3c(c2)C(=O)N([C@H](C)CO)C[C@H](C)[C@H](CN(C)S(=O)(=O)c2ccccc2)OCCCC[C@@H](C)O3)cc1	-6.9	91.3*	1.3
COc1cc2c(ccc3cc(OC)c(OC)c(O)c32)cc1O	-0.1	58.0	29.8*
C[C@@H]1CN([C@@H](C)CO)C(=O)Cc2cc(NS(=O)(=O)c3ccccc3)ccc2O[C@@H]1CN(C)Cc1ccc(C(F)(F)F)cc1	x	11.5	6.2
CC(=O)c1cccc(NC(=O)C2CCCN(S(=O)(=O)c3ccc(Cl)cc3)C2)c1 (stereo unspecified)	-1.1	23.4	0.4
CC(C)(C)Nc1cccccc1=NCc1ccccc1	-3.5	91.9*	x
COc1ccc(S(=O)(=O)N(C)C[C@@H]2Oc3c(NC(=O)c4nc5ccccc5s4)cccc3C(=O)N([C@H](C)CO)C[C@@H]2C)cc1	-4.6	117.0*	x
Cc1cc(-c2ccccc2)nc(SCC(=O)Nc2ccc(OC(F)F)cc2)n1	0.7	19.6	0.1
Cc1ccc(S(=O)(=O)N[C@H](Cc2ccccc2)C(=O)CCl)cc1	-9.4	98.2*	0.5
Cc1c(Cl)cccc1NC(=O)CSc1nccc(=O)[nH]1	-1.8	22.7	0.2
C[C@H]1CN([C@@H](C)CO)C(=O)c2cccc(NC(=O)CCCCCC(=O)Nc3ccccc3N)c2O[C@@H]1CN(C)Cc1ccc(-c2ccccc2)cc1	0.0	134.4*	x
N#Cc1c(-c2ccccc2)n2c(-c3ccccc3)nn(-c3ccccc3)c2nc1=O	-0.1	-23.0	x
C[C@@H]1CN([C@H](C)CO)C(=O)Cc2cc(NC(=O)Nc3ccc(C(F)(F)F)cc3)ccc2O[C@@H]1CN(C)Cc1ccncc1	-2.9	u	-0.9
CC(C)NC(=O)N(C)C[C@H]1Oc2c(NC(=O)Nc3ccc(C(F)(F)F)cc3)cccc2C(=O)N([C@@H](C)CO)C[C@H]1C	-4.3	120.7*	x
C[C@@H]1CN([C@@H](C)CO)C(=O)c2cccc(NC(=O)c3nc4ccccc4s3)c2O[C@@H]1CN(C)Cc1ccccc1	-4.8	104.3*	x
Cc1ccc(N(CC(=O)Nc2ccccc2-c2ccccc2)S(C)(=O)=O)cc1C	x	49.9	-1.6
C[C@@H]1CN([C@@H](C)CO)C(=O)c2cc(NC(=O)C3CC3)ccc2O[C@H]1CN(C)Cc1ccc(C(=O)Nc2ccccc2N)cc1	-3.2	30.7	x
